# Screening data deposited in PubChem by Broad Institute.
# RAD54 branch: blocks human RAD54 Holliday junction branch migration. Q92698. FAM/BHQ fluorescence. inhibition, % at 10.4 µM. hit rate 0.14% among 360,000;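 active = mean normalized replicate activity at least 40 and at least half of replicates scoring 40 or more; inconclusive = only one of the two criteria met; inactive = mean below 40 and under half of replicates reaching 40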;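 note: 0% = median of neutral control wells and 100% = median of positive control wells; inhibitors cause a drop in the FAM fluorescence signal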
# N-glyco inh: N-linked glycosylation inhibition | D54 ERlucT glycosylation luciferase reporter, 24 h; percent of 100 nM tunicamycin response | reporter increase, % at 12.5 µM | hit rate 0.23% among 360,000 | AID 588692;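 active = mean luciferase reporter signal, scaled so untreated is 0 and the glycosylation-blocking control 100, at or above a set limit in every replicate; inconclusive = mean reaches the limit but not every replicate does; inactive = mean below the limit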;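 note: luciferase carries N-glycosylation sites so blocking glycosylation raises the light; 0% = median of neutral control wells and 100% = median of 100 nM tunicamycin wells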
# MLL AF4-AF9 inh: blocks AF4 peptide binding to human AF9; AlphaScreen, biotin-AF4 peptide binding to FLAG-AF9; hit rate 0.47% among 350,000; inhibition, % at 10 µM;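 active = every replicate reaching a set inhibition limit, whatever the replicate mean, cut at about 25% in these data; inconclusive = mean inhibition reaches that limit but some replicates miss it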;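 note: 0% = plate neutral control median and 100% = total signal loss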
# Casp6 inh: caspase-6 (human) enzyme inhibition; hit rate 0.53% among 350,000; P55212; inhibition, % at 12.5 µM; purified caspase-6, Z-VEID-R110 cleavage fluorescence;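 active = mean inhibition across replicates at least about 35%, with every replicate also reaching that limit, limit read from the data; inconclusive = only one of the two criteria met; inactive = neither criterion met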;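 note: 0% = median of neutral control wells and 100% = no fluorescence left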
# RAD52 inh: RAD52 (human) annealing inhibition; inhibition, % at 18.7 µM; hit rate 0.46% among 360,000; recombinant RAD52 DNA annealing, FRET fluorescence; P43351;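 active = every replicate showing at least 50% inhibition; inconclusive = mean inhibition at least 50% but not in every replicate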
# Target sequence (P43351 whole entry, looked up): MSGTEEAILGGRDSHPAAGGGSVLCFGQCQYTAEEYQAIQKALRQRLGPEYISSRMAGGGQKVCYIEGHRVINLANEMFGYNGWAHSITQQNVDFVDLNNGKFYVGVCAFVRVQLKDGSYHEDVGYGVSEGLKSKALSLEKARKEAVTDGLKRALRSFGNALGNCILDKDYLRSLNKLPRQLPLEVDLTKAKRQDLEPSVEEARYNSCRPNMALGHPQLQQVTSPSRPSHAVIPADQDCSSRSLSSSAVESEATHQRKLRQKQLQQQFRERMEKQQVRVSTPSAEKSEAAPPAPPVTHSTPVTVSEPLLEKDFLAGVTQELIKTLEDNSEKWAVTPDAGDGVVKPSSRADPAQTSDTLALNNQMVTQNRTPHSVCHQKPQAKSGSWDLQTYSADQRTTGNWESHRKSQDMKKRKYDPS
# RAD52 DNA ctr: counter-screen for RAD52 inhibitors: DNA binding compounds; hit rate 8% among 1,000; Salmon sperm DNA/acridine orange FP displacement; AC50, µM; shares compounds with RAD52 inh;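 active = fitted half-maximal concentration for signal loss at or below twice the highest dose tested, in every separate run, actives reach about 64 µM in these data; inconclusive = runs disagree, or flat partial signal loss, or poor fit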
# Starred values were filed as active, the others as inactive; i = inactive; ? = inconclusive; . = not tested or not shown. In the library only some 1.2% were active in any assay of this set; here they are far more common.
SMILES,RAD54 branch,N-glyco inh,MLL AF4-AF9 inh,Casp6 inh,RAD52 inh,RAD52 DNA ctr
CO[C@@H]1CN(C)C(=O)c2ccc(NC(=O)Nc3ccccc3)cc2OC[C@@H](C)N(C(=O)Nc2c(C)noc2C)C[C@H]1C,-8,.,1,1,18,.
CCN(CC)CCNC(=O)c1ccc(NC(=O)c2cccc(S(=O)(=O)N3CCc4ccccc43)c2)cc1,.,-5,13,-15,50*,i
CN1CCN(CCCNC(=O)c2cc3c(=O)n(C)c4ccccc4c3s2)CC1,63*,23,-4,-42,62*,i
Cc1ccc(S(=O)(=O)Nc2cccc3c2O[C@H](CN(C)C(=O)NC(C)C)[C@@H](C)CN([C@H](C)CO)C3=O)cc1,8,.,-3,0,16,.
COc1cc2nc(Nc3ccc(C)c(C)c3)nc(N)c2cc1OC,34,-6,26*,-6,91*,i
Cc1ccc[n+](CC(=O)Nc2ccc(N(C)C)cc2)c1,-6,1,4,-117,78*,i
CN1C(=O)c2cc(NC(=O)Nc3cccc(Cl)c3)ccc2OC[C@@H]2O[C@H](CC(=O)O)CC[C@H]21,3,.,0,5,10,.
Nc1ccc2nc(CCCO)[nH]c2c1,36,4,13,-14,93*,i
N=c1c(C(=O)NCCc2ccccc2)cc2c(=O)n3ccccc3nc2n1CCCN1CCOCC1,28,4,4,4,45,.
COc1ccc(C[C@H]2CCc3cnnn3COC[C@@H](Cc3ccccc3)NC2=O)cc1,.,.,0,5,-2,.
O=C(O)c1cccc(Cn2c(Cl)c(/C=N/NC(=O)c3ccccc3)sc2=O)c1,-7,-2,.,.,.,.
CCN1CCN(c2ncnc3c2cnn3-c2ccccc2)CC1,-1,-1,3,-6,-12,.
OC(COc1ccccc1)CN1CCN(CC(O)COc2ccccc2)CC1 (centres undefined),.,1,3,-2,-13,.
CCCCN(CC)CCNC(=O)CCC(=O)Nc1ccc2nc(N3CCN(C)CC3)cc(C)c2c1,44,2,6,-27,81*,i
COc1cc2nc(N(CCCN(C)C)C(=O)c3ccc(S(=O)(=O)N4CCc5ccccc54)cc3)sc2cc1OC,15,-4,9,-79,70*,i
CCOC(=O)c1c(CSc2ccc(CC)cc2)oc2ccc(O)c(CN(C)C)c12,30,6,23,-13,58*,i
Cc1ccc(C(=O)N/C(=C\c2ccc(-c3ccc(Cl)cc3)o2)C(=O)NCCCN(C)C)cc1,.,-3,22,-10,52*,i
C[C@H](O)C#Cc1ccc2c(c1)O[C@@H](CN(C)C(=O)CN(C)C)[C@@H](C)CN([C@H](C)CO)S2(=O)=O,1,.,-3,0,-15,.
CN1CCN(C2Cc3ccccc3Sc3ccc(Cl)cc32)CC1 (centres undefined),12,-1,8,.,54*,i
O=C(O)C(O)Cc1c[nH]c2ccccc12 (centres undefined),-13,1,-1,-3,-13,.
Cc1cccc2c1-c1sc(C(=O)NCCCN3CCC(C)CC3)cc1CO2,34,-4,9,-50,61*,i
C#CC[N+](C)(C)CCCCCCCC,.,18,-8,-12,-14,.
Cc1cccc2sc(N(CCCN(C)C)C(=O)COc3ccc(Cl)cc3)nc12,.,-3,16,-5,50*,i
CN(C)C(=O)[C@@H]1[C@@H](CO)[C@@H]2Cn3c(ccc(C4=CCCCC4)c3=O)[C@H]1N2CC1CC1,-3,.,1,0,5,.
Cc1cc(N2CCOCC2)nc2ccc(NC(=S)NC(C)C)cc12,8,3,3,21,53*,i
SMILES,RAD54 branch,N-glyco inh,MLL AF4-AF9 inh,Casp6 inh,RAD52 inh,RAD52 DNA ctr
COc1ccc2c3c(n(C)c2c1)[C@@H](CO)N(C(=O)Cc1ccccn1)CC31CN(Cc2ccccn2)C1,.,.,0,.,.,.
Nc1ccc(Nc2ccncc2)cc1,31,-3,16,-72,69*,i
COc1cc2sc3ccc(-c4ccc(CN5CCOCC5)cc4)cc3c(=O)c2cc1OC,7,-2,5,5,93*,i
C[C@@H]1CN([C@@H](C)CO)C(=O)c2cc(NC(=O)Nc3ccccc3)ccc2O[C@@H](C)CCCCO[C@@H]1CN(C)S(=O)(=O)c1cccs1,4,.,-1,1,-6,.
C[C@H](CO)N1C[C@H](C)[C@H](CN(C)S(=O)(=O)c2cccs2)Oc2c(NC(=O)Nc3cccc4ccccc34)cccc2C1=O,2,.,-1,1,3,.
COC(=O)CCCCCCC(=O)Nc1ccc(C2OC(CSc3nc4ccccc4s3)CC(c3ccccc3)O2)cc1 (centres undefined),-3,.,-4,-5,13,.
CCSc1ccc2c(c1)N(CCCN1CCN(C)CC1)c1ccccc1S2,26,-2,65*,-19,63*,i
COc1ccc2c3c([nH]c2c1)[C@@H](CO)N(Cc1ccncc1)CC31CN(C(=O)Cc2ccncc2)C1,.,.,4,.,-27,.
CN(C)CCCNC(=O)/C(=C\c1ccc(-c2ccc(Br)cc2)o1)NC(=O)c1ccccc1,?,-6,29*,-56,62*,i
Cc1ccc(S(=O)(=O)/N=C2/NC(=O)/C(=C\c3ccco3)S2)cc1,-25,0,.,.,.,.
NC1=NC(=O)C(=Cc2ccccc2)S1,.,1,-1,1,-15,.
O=C(C[C@H]1C=C[C@H](NC(=O)Cc2ccccn2)[C@H](CO)O1)NCCc1ccccc1,.,.,-5,-1,-8,.
COc1ccc(NC(=O)N(C)C[C@@H]2OCCCC[C@@H](C)Oc3ccc(NC(=O)C4CCCCC4)cc3C(=O)N([C@H](C)CO)C[C@@H]2C)cc1,3,.,0,0,-14,.
OCCN1CCN(CC/C=C2/c3ccccc3Sc3ccc(C(F)(F)F)cc32)CC1,8,-5,27*,-5,58*,i
Cc1ccc(-c2csc(NC(=O)C[n+]3cc(-c4ccccc4)n4c3CCC4)n2)cc1,11,1,17,-4,50*,i
C[C@@H]1CN([C@@H](C)CO)S(=O)(=O)c2ccc(C#Cc3ccccc3)cc2O[C@H]1CN(C)C(=O)CN(C)C,4,.,10,0,34,.
Cc1noc(C)c1NC(=O)N(C)C[C@H]1Oc2ncc(/C=C/c3ccccc3)cc2C(=O)N([C@@H](C)CO)C[C@@H]1C,1,.,3,0,-5,.
